TRPV1 ag: human TRPV1 agonism. 0.19% of 320,000 active. Q8NER1. TRPV1-expressing cells, Fluo-8 calcium influx, agonist mode. activation, % at 8.33 µM; in the data active = activation above about 80%; inconclusive = between about 30% and that limit; note: 0% is about no effect
Target sequence (Q8NER1 whole entry, looked up): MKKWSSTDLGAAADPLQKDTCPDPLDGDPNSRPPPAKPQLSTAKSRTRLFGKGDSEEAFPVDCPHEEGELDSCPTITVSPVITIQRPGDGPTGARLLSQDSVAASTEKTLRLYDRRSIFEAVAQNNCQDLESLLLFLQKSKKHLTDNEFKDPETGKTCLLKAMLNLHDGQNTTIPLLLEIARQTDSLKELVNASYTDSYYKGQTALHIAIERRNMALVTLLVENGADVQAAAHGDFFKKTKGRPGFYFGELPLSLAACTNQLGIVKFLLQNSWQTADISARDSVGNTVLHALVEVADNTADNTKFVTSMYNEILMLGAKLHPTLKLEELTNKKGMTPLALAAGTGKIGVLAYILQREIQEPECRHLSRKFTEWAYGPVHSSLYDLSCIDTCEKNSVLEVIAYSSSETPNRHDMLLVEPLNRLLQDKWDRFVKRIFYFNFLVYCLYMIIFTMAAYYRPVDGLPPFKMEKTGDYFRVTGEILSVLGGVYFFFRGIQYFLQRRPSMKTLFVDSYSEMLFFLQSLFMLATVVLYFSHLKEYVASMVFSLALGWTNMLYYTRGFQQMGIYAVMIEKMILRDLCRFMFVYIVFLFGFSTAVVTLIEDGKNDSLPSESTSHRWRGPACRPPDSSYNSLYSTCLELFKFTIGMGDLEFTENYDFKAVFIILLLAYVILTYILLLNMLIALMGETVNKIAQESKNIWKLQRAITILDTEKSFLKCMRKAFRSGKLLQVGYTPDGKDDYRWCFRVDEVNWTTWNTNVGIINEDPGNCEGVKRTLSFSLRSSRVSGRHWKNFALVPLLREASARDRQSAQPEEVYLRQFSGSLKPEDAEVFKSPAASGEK
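Fluo-8 calcium influx in TRPV1-expressing cells, kinetic read (ex 480/em 520 nm). Compound added and read 3 min for agonist activity, followed by capsaicin at EC20 final and 2 min further read for enhancement.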
TRPML1 blocker: human mucolipin-1 channel inhibition; Q9GZU1; TRPML1-inducible cells, Ca2+ dye fluorescence, FDSS; active compounds read low; inhibition of EC80 agonist-evoked calcium signal; activity change, negative = inhibition, % (test concentration not listed); 0.02% of 390,000 active; AID 624415; in the data active = activity change below about -50%; inconclusive = between about -30% and that limit;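 note: stimulus is agonist 54-4 at its EC80 concentration; % is set by controls: 0 for no effect and ±100 for the full control effect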
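Calcium fluorescence in TRPML1-DL cells induced overnight with Tet: a 110 s read after compound pin addition, then a 110 s antagonist read after challenge with 54-4 at 4 uM final (EC80).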
TRHR ag: TRH receptor (human) agonism; TRHR cells, calcium flux fluo-8, FDSS agonist mode; AID 493084; P34981; activation, % at 2 µM; 0.18% of 360,000 active; in the data active = activation above about 30%; note: 0% is about no effect
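Agonist-mode FDSS calcium read (Ex 480/Em 530, 1 s cycles) in 1536-well TRHR cells with fluo-8 dye, after 10-cycle baseline and 23 nL compound addition; TRH at EC20 (10 nM final) added afterwards for the enhancer phase.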
TRPV1 PAM: enhances activation of the human vanilloid receptor TRPV1 | Q8NER1 | TRPV1-expressing cells, Fluo-8 calcium influx, capsaicin EC20 potentiation | potentiation, % at 8.33 µM | 0.02% of 320,000 active; in the data active = potentiation above about 80%; inconclusive = between about 30% and that limit; note: 0% is about no effect
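Cells expressing TRPV1 were dye-loaded with Fluo-8 and read kinetically: 10 s baseline, 3 min after compound (agonist portion), then 2 min after EC20 capsaicin (allosteric enhancer portion). Calcium-bound dye fluorescence at 480/520 nm.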
TRPML1 ag: agonists of human TRPML1 channel | Q9GZU1 | TRPML1-expressing cells, Ca2+ dye fluorescence, FDSS | activation, % (no concentration beside the values) | 0.12% of 410,000 active; in the data active = activation above about 50%; inconclusive = mostly about 30% to 49%; note: 0% is about no effect
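Kinetic FDSS Ca2+ read in Tet-induced TRPML1-DL cells (ABD Ca8 dye plus quencher, 45-90 min RT loading): baseline, then compound, then 110 s agonist window; EC80 agonist 54-4 at 4uM final added afterwards for a 110 s antagonist window.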
TRHR enhancer: TRH receptor (human) allosteric enhancement; TRHR cells, fluo-8 calcium fluorescence, EC20 TRH enhancement; enhancement, % at 2 µM; 0.66% of 360,000 active; AID 493056; in the data active = enhancement above about 30%; note: 0% is about no effect
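TRHR-expressing cells loaded with fluo-8 calcium dye were read kinetically (ex 480/em 530) during compound addition, then stimulated with an EC20 of TRH (10 nM final). Enhancement of the Gq-mediated intracellular calcium response was scored.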
Active calls of the source: *; ? = inconclusive; . = not tested or not shown. In the library only some 0.99% were active in any assay of this set; here they are far more common.

SMILES	TRPV1 ag	TRPML1 blocker	TRHR ag	TRPV1 PAM	TRPML1 ag	TRHR enhancer
COC(=O)c1c(C)[nH]c(C=Nc2ccc(OC)cc2)c1C	-3	3	0	-1	0	38*
CCOC(=O)Cc1csc(NS(=O)(=O)c2ccccc2)n1	-2	10	0	-7	1	4
CCOC(=O)CSc1nc2sc3c(c2c(=O)n1-c1ccc(OC)cc1)CCN(C)C3	-2	1	1	23	2	-3
C=C1C=C(C)n2ncc(C(=O)Nc3ccc(NC(C)=O)c(Cl)c3)c2N1	.	.	.	.	-1	.
COc1cccc(CN(CC2CCCO2)S(=O)(=O)c2ccc(S(=O)(=O)N(C)C)cc2)c1 (stereo not given)	12	-11	0	-11	87*	3
CN(Cc1ccsc1)C(=O)CCc1nnc(Cc2c[nH]c3ccccc23)o1	1	-8	0	12	-1	36*
C=C[C@H](CC(C)C)N(Cc1ccccc1)S(=O)(=O)N(Cc1ccccc1)[C@H](C=C)CC(C)C	.	.	.	.	0	.
Cc1ccc(S(=O)(=O)N2CCOC23CCN(C(=O)c2ccc(Cl)cc2Cl)CC3)cc1	8	-4	1	11	-1	32*
O=C(COc1ccccc1C(=O)OCC(=O)Nc1cccc2ccccc12)Nc1ccc(Br)cc1	.	.	.	.	-1	.
O=C1C2CCCCN2C(=O)N1CCCCN1CCN(c2cccc(Cl)c2)CC1 (stereo not given)	0	-13	1	24	0	32*
CC(=NO)c1ccc2c(c1)Cc1cc([N+](=O)[O-])ccc1-2	.	30	.	.	1	.
CC(C)(C)n1ncc2c(=O)n(Cc3ccc(SC(F)(F)F)cc3)cnc21	.	31	.	.	2	.
Cc1ccc(CC(=O)Nc2nccs2)cc1C	0	-13	-1	8	0	32*
Cc1onc(-c2ccccc2)c1C(=O)N1CCN(C(=O)c2ccco2)CC1	1	4	0	-1	0	30*
CCC(C)Sc1cccc(-c2nc3ccc(Cl)cn3c2NCc2ccccc2)c1 (stereo not given)	87*	70	0	27	0	-4
CC(C)(C)NNC(=S)Nc1cccc(C(F)(F)F)c1	23	2	0	-7	1	32*
O=C1c2ccccc2-c2onc3c(Oc4ccccc4)cc(O)c1c23	-3	.	0	11	.	0
Cc1ccc(S(=O)(=O)Nc2ccccc2N2CCOCC2)cc1	6	-9	19	-3	64*	-1
Cc1cc2c(cc1C)N[C@]1(C[C@H]3CCCC(=O)N4CC[C@@H](C1)[C@@H]34)C(=NCc1ccccc1)N2	.	.	.	.	0	.
CSCCC(c1nnnn1-c1c(C)cccc1C)N1CCN(C/C=C/c2ccccc2)CC1 (stereo not given)	.	.	.	.	69*	.
Cc1nn2c(CN(C(=O)CN3CCOCC3)c3ccccc3)nnc2c2ccccc12	4	17	1	-5	-1	2
CN(C)c1ccc(/C=C/c2ccnc3ccccc23)cc1Br	.	.	.	.	0	.
O=C(N/N=C/c1c(O)ccc2ccccc12)c1cccnc1	30	12	36*	-18	5	8
CC(C)c1nnc(N2C(=O)C(O)=C(C(=O)c3cccs3)C2c2ccccc2)s1 (stereo not given)	103*	9	169*	-5	?	3
Cc1cccc(C)c1NC(=O)N1CC=CCC1	-4	-13	0	-10	0	-5
SMILES	TRPV1 ag	TRPML1 blocker	TRHR ag	TRPV1 PAM	TRPML1 ag	TRHR enhancer
O=C(Nc1ccc(OC(F)F)cc1)c1nc(SCc2ccccc2F)ncc1Cl	.	.	.	.	1	.
O=C(COC(=O)CNC(=O)C1CCCCC1)NC1CC1	.	.	.	.	-1	.
CCOC(=O)[C@H]1[C@H]2COc3ccc(Cl)cc3[C@@H]2N2C(=O)c3ccc(Cl)cc3NC(=O)[C@@]12C	87*	23	0	0	1	-2
CCN(C(=O)C(=O)c1c(C)[nH]c2ccccc12)c1ccccc1	.	.	.	.	-1	.
Cc1ccc(-c2nc(=Nc3c(C)cc(C)cc3C)sn2-c2ccccc2)cc1	.	.	.	.	8	.
O=C1CCC[C@@H]2C[C@@]3(C[C@@H]4CCN1[C@H]24)Nc1cc([N+](=O)[O-])ccc1NC3=NCc1ccccc1	.	.	.	.	2	.
C=C[C@@H]1[C@@H](C)[C@H](C)C(=O)C([C@H](O)C(C)C)[C@@H]1C (stereo not given in full)	.	0	.	.	0	.
COc1ccc(OC)c(Nc2nc(-c3cccs3)cs2)c1	5	15	0	2	0	-3
CN(C)c1ccc(/C=C/c2ccnc3c(Cl)cccc23)cc1	.	.	.	.	54*	.
NS(=O)(=O)c1ccc(NC=C2C(=O)OC3(CCCCC3)OC2=O)cc1	-5	-3	0	0	0	33*
Cc1cnc2c(C)cccc2c1C	.	.	.	.	0	.
CN(C)c1ccc(N=Nc2ccc(/C=C/c3ccnc4ccccc34)cc2)cc1	.	.	.	.	124*	.
Cc1ccc(C)c(NC(=O)C(c2ccccc2)N2Cc3ccccc3C2=O)c1 (stereo not given)	.	-10	0	.	3	32*
O=C(Nc1cccc(-c2ccc3nncn3n2)c1)C(F)(F)F	-1	21	0	-12	1	-2
CN(CC(=O)Nc1ccc(N2CCOCC2)cc1)C(=O)CCCOc1ccc(Cl)cc1Cl	8	-11	0	-6	1	40*
CC(C)(C)OC(=O)N1C=CCC1CN1C(=O)COCC1=O (stereo not given)	.	1	.	.	0	.
COc1ccc(-c2nnc(N3CCOCC3)c3ccccc23)cc1	3	-2	0	2	1	39*
CCc1cccc(C)c1NC(=O)Cn1nc(C)c2nn(-c3ccc(Cl)cc3)c(C)c2c1=O	.	-6	0	.	1	-3
O=C(Nc1nnc(SCc2ccccc2)s1)C1=COCCO1	15	1	1	-9	-1	-5
S=C(NC1CCCCC1)N1CCN(c2ncccn2)CC1	-2	0	0	9	2	14
Cc1ccc(S(=O)(=O)N2C[C@H]3C(=O)C[C@@H](c4ccccc4)N(S(=O)(=O)c4ccc(C)cc4)[C@H]3C[C@H]2c2cccc3ccccc23)cc1	.	-2	.	.	56*	.
COc1ccc(NC(C)C(=O)N/N=C/c2ccccc2OCc2cccc(Br)c2)cc1 (stereo not given)	3	2	0	-1	1	34*
O=S(=O)(c1ccc2c(c1)OCCO2)N1CCN(S(=O)(=O)c2cc(F)c(Br)cc2F)CC1	.	.	-2	.	.	-4
Cc1cccc(S(=O)(=O)Nc2cc(Cl)ccc2N2CCOCC2)c1	.	-16	.	.	72*	.

Source: PubChem BioAssay
